Assay results from PubChem BioAssay AID717 (Columbia University Molecular Screening Center, 2007).
About 40 (0.04%) of roughly 91,000 compounds were called active. The list is a sample of the results. Values without a mark were called inactive. Rule as the data show it: active = activation above about 37%; inactive = the rest.

Biological target: Bifunctional epoxide hydrolase 2 (Homo sapiens) (UniProt P34913)
Test: sEH enzyme activity enhancers – biochemical, human sEH, primary screen (AID 717)
Conditions: purified human sEH enzymatic activity, activator screen; at 2 µM; hits give high values

Chain of Bifunctional epoxide hydrolase 2 (Homo sapiens) (P34913 whole entry, looked up): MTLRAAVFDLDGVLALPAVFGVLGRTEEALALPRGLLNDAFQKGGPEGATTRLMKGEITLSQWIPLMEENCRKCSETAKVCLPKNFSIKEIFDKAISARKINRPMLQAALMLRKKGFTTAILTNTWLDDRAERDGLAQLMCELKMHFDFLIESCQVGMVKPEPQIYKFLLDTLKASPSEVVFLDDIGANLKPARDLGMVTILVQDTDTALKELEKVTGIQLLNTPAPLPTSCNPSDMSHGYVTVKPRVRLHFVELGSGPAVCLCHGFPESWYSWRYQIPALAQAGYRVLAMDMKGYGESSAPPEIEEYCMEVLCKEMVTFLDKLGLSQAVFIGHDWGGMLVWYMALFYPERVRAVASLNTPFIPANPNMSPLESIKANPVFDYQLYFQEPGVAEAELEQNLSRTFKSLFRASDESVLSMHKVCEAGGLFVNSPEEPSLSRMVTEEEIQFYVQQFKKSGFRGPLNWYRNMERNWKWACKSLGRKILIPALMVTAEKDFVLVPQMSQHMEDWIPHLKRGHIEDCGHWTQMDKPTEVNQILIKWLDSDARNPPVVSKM

Row | SMILES | activation [%]
1 | Cc1cccc(-n2cnc(C(=O)Nc3cccnc3)c2)n1 | 7.2
2 | CC(C)C(NS(=O)(=O)c1cccs1)C(=O)Nc1nc(C(C)(C)C)cs1 (stereo not drawn) | -6
3 | c1ccc2c(C[n+]3csc4ccccc43)cccc2c1 | 12.2
4 | c1ccc(-c2ccnc3nc(-n4cccc4)nn23)cc1 | 3.1
5 | COc1cccc(/C=N/NC(=O)C(=O)N2CCCC2)c1 | 7.2
6 | CC(C)CC(=O)N1CCC(O)(CS(=O)(=O)Cc2ccccc2)CC1 | 0.4
7 | NC(=O)COc1ccc(/C=N/NC(=O)C2CCCN2S(=O)(=O)c2ccc(Cl)cc2)cc1 (stereo not drawn) | -1.2
8 | O=C(O)COc1ccc(-c2nccc(-c3cccs3)n2)cc1 | -9.3
9 | O=C(CSc1ncnc2c1cnn2CCc1ccccc1)Nc1ccc(F)cc1 | -20.6
10 | CN(C)/C=C(\C#N)C(=O)c1cccnc1Oc1ccc(F)cc1F | -10.7
11 | Cc1ccc2c(c1)-c1c(ssc1=S)C(C)(C)N2C(=O)CN1C(=O)c2ccccc2C1=O | 25.4
12 | Cn1nc([N+](=O)[O-])nc1Sc1ccc(C(C)(C)C)cc1 | -5.2
13 | Cc1sc(NC(=S)NC(=O)c2cccs2)nc1-c1ccc(CC(C)C)cc1 | 17.5
14 | Cc1ccc(C)c(NC(=O)C2Cc3ccccc3CN2C(=O)OCc2ccccc2)c1 (stereo not drawn) | 7.9
15 | COC(=O)c1c(-c2cccs2)csc1NC(=O)CSc1ncnc2sc(C)c(C)c12 | -7
16 | Cc1cc([N+](=O)[O-])ccc1NCc1cccc([N+](=O)[O-])c1 | 2.8
17 | O=S(=O)(/N=C(/Nc1ccccn1)c1ccccc1)c1ccc(Cl)cc1 | -19.7
18 | N/C(=N\OC(=O)c1cc(-c2ccccc2)nc2ccccc12)c1ccncc1 | 3
19 | Cc1cc2cc3c(N)[nH]nc3nc2cc1C | -5.4
20 | O=C(/C=C/c1cccs1)c1cc(Cl)ccc1OC(=O)N1CCOCC1 | 7.4

Row | SMILES | activation [%]
21 | O=C(O)c1ccccc1NC(=S)NC(NC(=O)c1ccccc1[N+](=O)[O-])C(Cl)(Cl)Cl (stereo not drawn) | -9.3
22 | Cc1c(Br)c([N+](=O)[O-])nn1C(C)C(=O)Nc1nccs1 (stereo not drawn) | 6.6
23 | CN(C)/C=C/C(=O)c1ccccc1F | -11.3
24 | COC(=O)CN(C(=S)Nc1ccc(Cl)cc1)C1CC(=O)N(c2ccc(OC)cc2)C1=O (stereo not drawn) | -11.8
25 | Cc1ccc(-c2nnc(C)c(N3CC(C)OC(C)C3)n2)cc1 (stereo not drawn) | -0.3
26 | COc1ccc(-c2c(C(C)=O)c(C)nc3sc4c(=O)n(-c5ccc(C)cc5)nnc4c23)cc1 | -1.9
27 | O=C(ON=C1CCN(S(=O)(=O)c2ccccc2)CC1)c1ccc(Cl)cc1 | 0.1
28 | N#C/C(=C(/O)Cc1cccc2ccccc12)c1nc2ccccc2s1 | 13.6
29 | NS(=O)(=O)c1ccc(Nc2nc(-c3ccccc3)cs2)cc1 | -4.9
30 | CS(=O)(=O)N(CC(=O)Nc1ccc(F)cc1F)c1cccc([N+](=O)[O-])c1 | -2.8
31 | O=C(Nc1cc(C(F)(F)F)ccc1Cl)c1cc2nc3c(c(C(F)(F)F)n2n1)CCCC3 | -7.1
32 | COc1ccc(/C=C2\CCCC3C2=NN(C(=O)c2scnc2C)C3c2ccc(OC)cc2)cc1 (stereo not drawn) | 12.7
33 | O=C(c1ccccc1)C(Cn1cncn1)C(Sc1ccccc1)c1ccccc1 (stereo not drawn) | 3.9
34 | Cc1nc(SCC(=O)N2CC(=O)Nc3ccccc32)c2c(C)c(C)sc2n1 | -1.1
35 | COc1ccc(Cc2nnc(SCC(=O)c3cccc([N+](=O)[O-])c3)n2C)cc1 | 16.7
36 | O=C(Nc1ccc2c(c1)OCCO2)c1ccc(Cl)c(S(=O)(=O)N2CCCCC2)c1 | -77.7
37 | CCCCNC(=O)C(=O)c1ccccc1NC(C)=O | -0.9
38 | CC(C)(CCl)C(=O)Nc1ccc(Sc2ccc(F)cc2)cc1 | -29.2
39 | O=C(CCNS(=O)(=O)c1ccccc1C(F)(F)F)NCc1ccc2c(c1)OCO2 | 3.4
40 | COCCCNCC(=O)Nc1sc(C)c(C)c1C(=O)OC | -1

Row | SMILES | activation [%]
41 | Cc1ccc(CNC(=O)C2CC(c3ccccc3[N+](=O)[O-])=NO2)o1 (stereo not drawn) | 1.1
42 | Cc1c(NC(=O)CCCOc2ccccc2)cccc1[N+](=O)[O-] | -9.6
43 | CCC(C)n1c(-c2cc(OC)c(OC)c(OC)c2)nc2nc3ccccc3nc21 (stereo not drawn) | 0.8
44 | COc1cc(C(=S)N2CCOCC2)cc(OC)c1OC(=O)c1cc([N+](=O)[O-])c(C)c([N+](=O)[O-])c1 | -3.8
45 | COc1ccc(/C=C(/NC(=O)c2ccc(C)cc2)c2nc3ccccc3[nH]2)cc1OC | 4.1
46 | O=C(O)c1ccccc1-c1ccccc1C(=O)Nc1cccc2ccccc12 | 6.9
47 | O=C(Nc1nnc(CCOCCOCCc2nnc(NC(=O)c3ccco3)s2)s1)c1ccco1 | -12
48 | CCn1c(SCc2ccc(C)cc2)nnc1-c1nn(-c2ccccc2)ccc1=O | 17.2
49 | CC(Oc1ccc(F)cc1F)C(=O)/C=C/N(C)C (stereo not drawn) | 0.5
50 | CCOC(=O)C1=C(C)Nc2sc(C(=O)c3ccc(Br)cc3)c(N)c2C1c1ccc(C(=O)OC)cc1 (stereo not drawn) | -3.6
51 | Cc1cc([N+](=O)[O-])c(NC2CCCCC2)c([N+](=O)[O-])c1 | 3.5
52 | O=C(NCCc1ccccn1)c1cc(C(=O)C2CCCCC2)c[nH]1 | 9.3
53 | CC(C)c1cc(C(N)=O)c(NC(=O)c2cccc(COc3ccc(Br)cc3)c2)s1 | -3.7
54 | Cc1ccc(NC(=S)NC2CCCC2)cc1 | -29.3
55 | COC(=O)c1ccccc1OCC(=O)N1CCN(c2ccc(Cl)cc2)CC1 | -44.9
56 | C=CCNc1cnn(-c2ccc(C)cc2)c(=O)c1Cl | 0.5
57 | CCc1cccc2c(C=C(C#N)C#N)cn(CC(=O)N3CCCCC3)c12 | 5
58 | COCCCn1c(SCc2cccc(OC)c2)nc2cc(OC)c(OC)cc2c1=N | -5.2
